In PubChem BioAssay (EPA / NIEHS):
The source made the active and inactive calls. Rule for the calls: active = hit-call score of the fitted dose curve at least 0.9, where 1 is the maximum; inactive = score below 0.9.

Biological target: Paired box protein Pax-6 (Homo sapiens) (UniProt P26367)
Test: ATG_Pax6_CIS: Attagene CIS-FACTORIAL HepG2 Assay for human Paired Box 6 (PAX6) (AID 2282956)
Conditions: HepG2 CIS-FACTORIAL PAX6 reporter transcription, RNA readout; actives raise or lower the signal
Summary of the method: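 Read-out is reporter transcript level, measured by RT-PCR with fluorescent primer extension and capillary electrophoresis after 24 h dosing of transfected HepG2 cells. Activity in either direction fitted relative to DMSO control.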

Paired box protein Pax-6 (Homo sapiens), sequence (P26367 whole entry, looked up): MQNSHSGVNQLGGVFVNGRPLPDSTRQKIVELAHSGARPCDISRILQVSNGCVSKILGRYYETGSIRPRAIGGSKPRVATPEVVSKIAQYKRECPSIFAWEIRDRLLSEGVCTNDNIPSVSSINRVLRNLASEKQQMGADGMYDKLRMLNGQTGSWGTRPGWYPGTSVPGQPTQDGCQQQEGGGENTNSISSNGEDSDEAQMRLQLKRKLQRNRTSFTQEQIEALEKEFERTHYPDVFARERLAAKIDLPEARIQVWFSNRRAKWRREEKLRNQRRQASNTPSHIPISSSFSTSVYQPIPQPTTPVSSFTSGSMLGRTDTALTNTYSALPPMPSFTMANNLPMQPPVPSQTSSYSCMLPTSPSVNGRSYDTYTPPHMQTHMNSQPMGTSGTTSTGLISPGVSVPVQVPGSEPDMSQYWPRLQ

| SMILES | outcome | AC50 |
| --- | --- | --- |
| C[Si](C)(C)O[Si](C)(C)C | inactive |  |
| CCCN(CCC)S(=O)(=O)c1ccc(C(=O)O)cc1 | inactive |  |
| C=C1CC[C@H](O)C/C1=C/C=C1\CCC[C@]2(C)[C@@H]([C@H](C)/C=C/[C@H](C)C(C)C)CC[C@@H]12 | inactive |  |
| CCC(C)S (stereo not drawn) | inactive |  |
| CCCCCCC(CO)CCCC (stereo not drawn) | inactive |  |
| CCN(CC)C(=O)N(CC)CC | inactive |  |
| COC(=O)c1ccc([N+](=O)[O-])cc1 | inactive |  |
| c1ccc2[nH]cnc2c1 | inactive |  |
| COC(=O)C=C(C)CCC=C(C)C | inactive |  |
| CC(C)(N=C=O)c1cccc(C(C)(C)N=C=O)c1 | inactive |  |
| N#Cc1ccc(CC(=O)c2cccc(C(F)(F)F)c2)cc1 | inactive |  |
| O=[N+]([O-])c1cccc(Cl)c1 | inactive |  |
| CCCCC1(COC(=O)CCC(=O)O)C(=O)N(c2ccccc2)N(c2ccccc2)C1=O | inactive |  |
| Nc1ccc2cc(S(=O)(=O)O)cc(O)c2c1N=Nc1ccccc1C(F)(F)F | inactive |  |
| NC1CCCCC1N (stereo not drawn) | inactive |  |
| CCC1(C)NC(=O)NC1=O (stereo not drawn) | inactive |  |
| CC1C2CC(CC2C2CCCC(O)C2)C1(C)C (stereo not drawn) | inactive |  |
| CCCC(O)C(O)CO (stereo not drawn) | inactive |  |
| CC(C)CC(C)CC(O)CC(C)C (stereo not drawn) | inactive |  |
| CCOC(=O)C(C#N)=C(c1ccccc1)c1ccccc1 |  | 35.1 µM (active) |

| SMILES | outcome | AC50 |
| --- | --- | --- |
| Cc1ccc(S(N)(=O)=O)cc1 | inactive |  |
| CC1(C)O[C@@H]2C[C@H]3[C@@H]4CCC5=CC(=O)C=C[C@]5(C)[C@@]4(F)[C@@H](O)C[C@]3(C)[C@]2(C(=O)CO)O1 | inactive |  |
| CC(C)(CO)[C@@H](O)C(=O)NCCC(=O)O | inactive |  |
| Cc1c(Cl)cccc1[N+](=O)[O-] | inactive |  |
| CC1(C)COCN1 | inactive |  |
| CCCOC(=O)c1c(Cl)c(Cl)c(Cl)c(Cl)c1C(=O)OCCC | inactive |  |
| CC(C)Nc1nc(N)nc(Cl)n1 | inactive |  |
| OCCCCC(O)CO (stereo not drawn) | inactive |  |
| Cc1cc(=O)oc2cc(N(C)C)ccc12 | inactive |  |
| CS(=O)(=O)OCCCCOS(C)(=O)=O | inactive |  |
| CCOC(=O)C1OC1c1ccccc1 (stereo not drawn) | inactive |  |
| CCOc1ccc(N=Nc2ccc(C=Cc3ccc(N=Nc4ccc(OCC)cc4)cc3S(=O)(=O)O)c(S(=O)(=O)O)c2)cc1 | inactive |  |
| CN(C)c1cccc(O)c1 | inactive |  |
| O=C(O)CCCCCCCCCCCC(=O)O | inactive |  |
| N[C@@H](Cc1cc(I)c(Oc2cc(I)c(O)c(I)c2)c(I)c1)C(=O)O | inactive |  |
| O=C(c1ccccc1)C(O)c1ccccc1 (stereo not drawn) | inactive |  |
| C[Si]1(C)O[Si](C)(C)O[Si](C)(C)O1 | inactive |  |
| COc1cc(Cl)c(OC)cc1N | inactive |  |
| C=CCCC(=O)/C=C/C1C(C)=CCCC1(C)C (stereo not drawn) | inactive |  |

Test system: not listed separately
Test: ATG_PXRE_CIS: Attagene CIS-FACTORIAL HepG2 Assay for human Pregnane X Receptor Element (PXRE) (AID 2282957)
Conditions: HepG2 Attagene CIS-FACTORIAL PXRE reporter, mRNA; actives raise or lower the signal
Summary of the method: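 After a 24 h chemical incubation, total RNA from transfected HepG2 cells was reverse-transcribed and reporter cDNA amplified, FAM-labeled, HpaI-digested and sized by capillary electrophoresis. DMSO served as baseline for bidirectional curve fitting.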

| SMILES | outcome | AC50 |
| --- | --- | --- |
| C[Si](C)(C)O[Si](C)(C)C | inactive |  |
| CCCN(CCC)S(=O)(=O)c1ccc(C(=O)O)cc1 |  | 27.3 µM (active) |
| C=C1CC[C@H](O)C/C1=C/C=C1\CCC[C@]2(C)[C@@H]([C@H](C)/C=C/[C@H](C)C(C)C)CC[C@@H]12 |  | 3.32 µM (active) |
| CCC(C)S (stereo not drawn) | inactive |  |
| CCCCCCC(CO)CCCC (stereo not drawn) |  | 33.4 µM (active) |
| CCN(CC)C(=O)N(CC)CC |  | 52 µM (active) |
| COC(=O)c1ccc([N+](=O)[O-])cc1 | inactive |  |
| c1ccc2[nH]cnc2c1 | inactive |  |
| COC(=O)C=C(C)CCC=C(C)C |  | 7.51 µM (active) |
| CC(C)(N=C=O)c1cccc(C(C)(C)N=C=O)c1 |  | 13.1 µM (active) |
| N#Cc1ccc(CC(=O)c2cccc(C(F)(F)F)c2)cc1 |  | 5.18 µM (active) |
| O=[N+]([O-])c1cccc(Cl)c1 | inactive |  |
| CCCCC1(COC(=O)CCC(=O)O)C(=O)N(c2ccccc2)N(c2ccccc2)C1=O |  | 19.5 µM (active) |
| Nc1ccc2cc(S(=O)(=O)O)cc(O)c2c1N=Nc1ccccc1C(F)(F)F |  | 38.5 µM (active) |
| NC1CCCCC1N (stereo not drawn) | inactive |  |
| CCC1(C)NC(=O)NC1=O (stereo not drawn) | inactive |  |
| CC1C2CC(CC2C2CCCC(O)C2)C1(C)C (stereo not drawn) |  | 3.04 µM (active) |
| CCCC(O)C(O)CO (stereo not drawn) | inactive |  |
| CC(C)CC(C)CC(O)CC(C)C (stereo not drawn) | inactive |  |
| CCOC(=O)C(C#N)=C(c1ccccc1)c1ccccc1 |  | 1.39 µM (active) |

| SMILES | outcome | AC50 |
| --- | --- | --- |
| Cc1ccc(S(N)(=O)=O)cc1 | inactive |  |
| CC1(C)O[C@@H]2C[C@H]3[C@@H]4CCC5=CC(=O)C=C[C@]5(C)[C@@]4(F)[C@@H](O)C[C@]3(C)[C@]2(C(=O)CO)O1 |  | 13.8 µM (active) |
| CC(C)(CO)[C@@H](O)C(=O)NCCC(=O)O |  | 53.4 µM (active) |
| Cc1c(Cl)cccc1[N+](=O)[O-] | inactive |  |
| CC1(C)COCN1 | inactive |  |
| CCCOC(=O)c1c(Cl)c(Cl)c(Cl)c(Cl)c1C(=O)OCCC |  | 1.64 µM (active) |
| CC(C)Nc1nc(N)nc(Cl)n1 | inactive |  |
| OCCCCC(O)CO (stereo not drawn) | inactive |  |
| Cc1cc(=O)oc2cc(N(C)C)ccc12 | inactive |  |
| CS(=O)(=O)OCCCCOS(C)(=O)=O |  | 55.8 µM (active) |
| CCOC(=O)C1OC1c1ccccc1 (stereo not drawn) | inactive |  |
| CCOc1ccc(N=Nc2ccc(C=Cc3ccc(N=Nc4ccc(OCC)cc4)cc3S(=O)(=O)O)c(S(=O)(=O)O)c2)cc1 |  | 39.9 µM (active) |
| CN(C)c1cccc(O)c1 |  | 6.77 µM (active) |
| O=C(O)CCCCCCCCCCCC(=O)O | inactive |  |
| N[C@@H](Cc1cc(I)c(Oc2cc(I)c(O)c(I)c2)c(I)c1)C(=O)O |  | 6.42 µM (active) |
| O=C(c1ccccc1)C(O)c1ccccc1 (stereo not drawn) |  | 57 µM (active) |
| C[Si]1(C)O[Si](C)(C)O[Si](C)(C)O1 |  | 32.5 µM (active) |
| COc1cc(Cl)c(OC)cc1N |  | 62.4 µM (active) |
| C=CCCC(=O)/C=C/C1C(C)=CCCC1(C)C (stereo not drawn) |  | 1.18 µM (active) |
